Measurements reported in PubChem BioAssay (Tox21).
Results filed as inconclusive are left out. Unmarked numbers belong to inactive results. Activity calls are given as the source filed them. Calls come from the whole dose curve; as a rule, active = well fitted cell-killing curve with a large enough effect in the repeat runs; inconclusive = weak or mixed curves, or effect the other way; inactive = no such curve, though single readings can be large or run the other way.

Test: qHTS assay to identify small molecule antagonists of the thyroid receptor (TR) signaling pathway - cell viability counter screen (AID 743064); note: nearly all actives have a fitted effect of over 50% in size
Settings: GH3.TRE-Luc viability, CellTiter-Fluor, 24 h; series mostly up to 70.3 µM; activity change, negative = cytotoxic: at the top concentration
From the text: National Center for Advancing Translational Sciences [NCATS]
NIH Chemical Genomics Center [NCGC]
U.S. Environmental Protection Agency [EPA]
National Institutes of Environmental Health Sciences [NIEHS]
National Toxicology Program [NTP]
U.S. Food and Drug Administration [FDA]
Thyroid receptor (TR), a nuclear hormone receptor, plays an important role in development, proliferation, differentiation, metabolism, brain function, and cardiovascular system. […] To profile the Tox21 10K compound library in TR signaling, a cell-based GH3-TRE-Luc assay (GH3.TRE-Luc cell line, developed by the laboratory of Dr. Albertinka J. Murk, Wageningen University) was used to measure the inhibition of TR. GH3 (rat pituitary tumor) cells stably expressing a TR activity sensor consisting of two TR response elements and a luciferase reporter gene. The cytotoxicity of the Tox21 compound library against the GH3.TRE-Luc cell line was tested in parallel by measuring the cell viability using CellTiter-Fluor assay (Promega, Madison, WI) in the same wells.
Tox21 Assay Protocol Summary:
GH3.TRE-Luc cells were dispensed at 1500 cells/4 uL/well into 1536-well white solid bottom plates using a Multidrop Combi dispenser (Thermo Fisher Scientific Inc., Waltham, MA). After the assay plates were incubated at 37 C for 4 hours, 23 nL of library compound or DMSO controls was transferred to the assay plates by a pintool station (Kalypsys, San Diego, CA), followed by addition of 1 ul of T3 (1 nM, final concentration in the wells) to stimulate TR transactivation. The assay plates were incubated at 37 C for 23.5 h, and then 1 uL of CellTiter-Fluor reagent (Promega, Madision, WI) of measuring cytotoxicity was added to each well using a Bioraptr Flying Reagent Dispenser (FRD) workstation (Beckman Coulter, Indianapolis, IN, USA). The plates were incubated at 37C and 5% CO2 for additional 30 min, and fluorescence intensity was measured by a ViewLux plate reader (PerkinElmer, Shelton, CT).
% is set by controls: 0 for no effect and ±100 for the full control effect; potency is the fitted concentration of half-maximal effect.

Structure (SMILES) | activity change, negative = cytotoxic | Potency
C=C(C)C(=O)NCCC[N+](C)(C)C | 1.99% | –
CCn1cc(C(=O)O)c(=O)c2cc(F)c(N3CCN(C)CC3)cc21 | -0.629% | –
NC(CS)C(=O)O (stereo not given) | 10.7% | –
CCCCc1ccc(N)cc1 | -8.88% | –
COC[C@H](c1ccc(C(F)(F)F)cc1)N1CCN(C2(C)CCN(C(=O)c3c(C)ncnc3C)CC2)C[C@H]1C | -2.84% | –
CCCCNc1ccccc1 | 20.7% | –
CCCCC1CCCCC(=O)O1 (stereo not given) | 1.57% | –
COc1nc(C)nc(N)n1 | 3.79% | –
CC(C)=CC(=O)O | -0.18% | –
CC1=CCC2C(C1)C2(C)C (stereo not given) | -0.469% | –
C#CC(C)(O)CC(C)C (stereo not given) | 16.9% | –
OC/C=C/c1ccccc1 | – | inactive
CC(C)COC(=O)C(C)C | 0.993% | –
Cc1nccn1CC1CCc2c(c3ccccc3n2C)C1=O (stereo not given) | – | inactive
C=CC(=O)N1CCOCC1 | -3.05% | –
CC(C)c1cccc(C(C)C)c1N | -8.06% | –
CCO[Si](CCCN=C=O)(OCC)OCC | 6.95% | –
CC/C=C\C#N | 20.4% | –
Cc1ncc(CSSCc2cnc(C)c(O)c2CO)c(CO)c1O | 0.654% | –
CN(C)C(=O)Nc1ccccc1 | 15.4% | –

Structure (SMILES) | activity change, negative = cytotoxic | Potency
CC(C)COC(=O)c1ccccc1O | 16.4% | –
NCCN1CCNC1=O | 8.7% | –
COc1cc(CCC(C)=O)ccc1O | 9.32% | –
CC(C)[C@H](N)C(=O)OCCOCn1cnc2c(=O)[nH]c(N)nc21 | 20.5% | –
OC1OC[C@@H](O)[C@H](O)[C@H]1O (stereo not given in full) | 2.03% | –
OCCN1C[C@H](O)[C@@H](O)[C@H](O)[C@H]1CO | 8.52% | –
NS(=O)(=O)c1cc(C2(O)NC(=O)c3ccccc32)ccc1Cl (stereo not given) | -2.38% [at 32.5 µM] | –
FC(F)(F)C(F)(F)C(F)(F)C(F)(F)C(F)(F)C(F)(F)C(F)(F)C(F)(F)C(F)(F)C(F)(F)F | 12.8% [at 8.44 µM] | –
NC(=S)Nc1cccc2ccccc12 | -2.02% [at 8.44 µM] | –
C#CC(O)C(CC)CCCC (stereo not given) | -0.82% | –
CN(C)C(=O)C(CCN1CCC(O)(c2ccc(Cl)cc2)CC1)(c1ccccc1)c1ccccc1 | – | 8.41 µM (active)
O=C1OC(=O)c2cc([N+](=O)[O-])ccc21 | 5.28% | –
Cc1cc(C)cc(OCC2CNC(=O)O2)c1 (stereo not given) | 34.5% | –
CCN1CCCC(OC(=O)C(c2ccccc2)c2ccccc2)C1 (stereo not given) | – | 12.7 µM (active)
N[C@@H](CS)C(=O)O | 0.199% [at 95 µM] | –
OCc1ccccn1 | 14.2% | –
CCCCCCCCCCCCCCCCCCOCC(O)CO (stereo not given) | 8.5% | –
COCc1ccc(COC)cc1 | 15.3% | –
CCCC=O | 10.4% | –
CC(=O)O[C@H](CC(=O)[O-])C[N+](C)(C)C | -4.43% | –
